TDP1 cell noCPT – qHTS for Inhibitors of human tyrosyl-DNA phosphodiesterase 1 (TDP1): qHTS in cells in absence of CPT. DT40 Tdp1-/- hTDP1 cells, no CPT, ATP luminescence, 48 h. Potency, µM (doses to about 46.2 µM), inactives show top-dose activity change, negative = growth inhibition, hits mostly inhibitors. actives 15% (n = 420,000); further: potency means the concentration at half of the fitted maximal effect; nearly all actives have a fitted effect of over 55% in size
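Chicken DT40 Tdp1-/- cells complemented with human TDP1, screened without camptothecin (DMSO vehicle only), 400 cells/well. Compounds pin-transferred, cells incubated at 37 °C for at least 48 hr. Growth read as ATP-dependent luminescence (CellTiter-Glo, 30 min at RT).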
VP16 counter – inhibits Gal4-VP16 luciferase reporter, ROR gamma counter-screen; Drosophila S2 Gal4-VP16 UAS-luciferase, luminescence, 20 h; Potency, µM (titrated, usually from 53.6 µM), for the others: at the top dose activity, negative = inhibition, most hits filed as inhibitors; actives 3.5% (n = 310,000); AID 2546;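 further: Gal4-VP16 expression switched on by copper sulfate through the metallothionein promoter; potency means the concentration at half of the fitted maximal effect; nearly all actives have a fitted effect of over 50% in size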
ELG1 DNA repair – inhibitors of ELG1-dependent DNA repair in HEK293T cells; HEK293T ELG1-luciferase reporter, luminescence, 16 h; DNA damage induced by 5-fluorouridine; Potency, µM (highest dose often 46.1 µM), without a hit: at the highest dose activity change, negative = inhibition, usual class: inhibitors; actives 2.3% (n = 330,000); AID 504467; further: potency means the concentration at half of the fitted maximal effect; nearly all actives have a fitted effect of over 55% in size
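HEK293T cells expressing luciferase-tagged ELG1 (2,000/well) received 5-Fluorouridine plus compound or DMSO for 16 hr at 37 °C. Luciferase was read by ONE-Glo luminescence after 30 min at room temperature.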
IL-1B inflam inh – blocks inflammasome-driven IL-1 beta release; actives 4.7% (n = 360,000); AID 743279; activity change, % at 57.5 µM; THP-1 LPS/ATP IL-1B secretion, AlphaLISA, 16 h; active compounds read low; in the data active means activity change below about -50%; inconclusive means mostly about -30% to -49%
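THP-1 cells pretreated 1 hr with compounds (up to 57.5 uM final), then stimulated with LPS (250 ng/mL final) plus ATP (1.25 mM final); secreted IL-1B measured by AlphaLISA after 16 hr, decreased signal indicating inhibition.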
DT40 TDP1 CPT – DT40-hTDP1 cell growth loss with CPT; chicken DT40 Tdp1-/-;hTDP1 cells + 20 nM CPT, ATP luminescence, 48 h; Potency, µM (series often up to 46.2 µM), without a hit: top-dose activity change, negative = growth inhibition, most hits filed as inhibitors; actives 12% (n = 420,000); AID 686979; further: potency means the concentration at half of the fitted maximal effect; nearly all actives have a fitted effect of over 55% in size
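Cell growth measured by CellTiter-Glo luminescence after a minimum 48 h, 37 C compound exposure with 20 nM CPT in Tdp1-knockout DT40 cells stably expressing hTDP1, seeded 400/well; qHTS titration format.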
RORgamma inh – inhibitors of mouse ROR gamma transcriptional activity | P51450 | Drosophila S2 Gal4-RORgamma UAS-luciferase reporter, 20 h | Potency, µM (doses to about 53.6 µM), for inactives: at the top dose activity change, negative = inhibition, most hits filed as inhibitors | actives 5.4% (n = 310,000); further: potency means the concentration at half of the fitted maximal effect; nearly all actives have a fitted effect of over 60% in size
Target sequence (P51450 whole entry, looked up, the tested form may be a part): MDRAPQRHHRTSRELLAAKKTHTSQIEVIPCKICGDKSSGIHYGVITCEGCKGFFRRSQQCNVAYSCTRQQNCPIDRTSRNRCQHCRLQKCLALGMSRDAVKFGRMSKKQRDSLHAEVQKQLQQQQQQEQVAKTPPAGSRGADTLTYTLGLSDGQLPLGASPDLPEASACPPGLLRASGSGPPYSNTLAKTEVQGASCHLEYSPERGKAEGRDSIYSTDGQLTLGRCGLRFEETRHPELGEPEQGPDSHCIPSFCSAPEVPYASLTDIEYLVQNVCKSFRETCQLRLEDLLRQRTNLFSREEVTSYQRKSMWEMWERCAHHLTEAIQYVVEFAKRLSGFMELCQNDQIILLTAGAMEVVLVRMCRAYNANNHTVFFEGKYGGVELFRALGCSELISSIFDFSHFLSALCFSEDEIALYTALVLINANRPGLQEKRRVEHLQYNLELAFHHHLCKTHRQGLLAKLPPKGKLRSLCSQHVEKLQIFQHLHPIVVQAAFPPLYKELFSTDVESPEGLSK
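Compounds are pin-transferred onto Drosophila Schneider cells expressing a copper-inducible Gal4–ROR gamma transactivation domain fusion. After 1 hr, copper sulfate is added to 700 uM final; luciferase is read 20 hr later.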
Starred values were filed as active, the others as inactive; ? = inconclusive; . = no result shown; [ ] = remark or other dose. This is a sample that favours compounds with a hit; in the whole collection about 21% have one here. Unless noted, the call rests on the fitted dose curve; in most records, active means well fitted curve in the direction sought with a large enough effect; inconclusive means small, poorly fitted or top-dose-only effect, or another doubt; inactive means no such curve, though single readings can be large; an effect the other way counts as inactive or inconclusive. On the % scale 0 is the no-effect control and ±100 the full control effect.

SMILES	TDP1 cell noCPT	VP16 counter	ELG1 DNA repair	IL-1B inflam inh	DT40 TDP1 CPT	RORgamma inh
CCCCN(C)S(=O)(=O)c1ccc(C(=O)N=c2sc3cc(NC(C)=O)ccc3n2C)cc1	-86%	1%	-1%	6	?	1%
Fc1cccc(NC(=S)NCc2ccccc2Cl)c1	-28%	11µM*	0%	?	?	7.1µM*
CC(=O)Nc1ccc(CNc2nc(NCc3cccs3)nc3ccsc23)cc1	-26%	.	.	33	-9%	.
CCC[C@@H]1C[C@@H](C(=O)N[C@@H]([C@H]2O[C@H](SC)[C@H](O)[C@@H](O)[C@H]2O)[C@@H](C)O)N(C)C1	-3%	3%	.	.	-13%	-12%
CCN(CC)C(=S)SSC(=S)N(CC)CC	0.15µM*	1µM*	?	-110*	0.021µM*	1.1µM*
COc1ccc(N(C)S(=O)(=O)c2cccc(C(=O)NCc3ccc(C)cc3)c2)cc1	?	.	-7%	-59*	?	.
CC1=C(C(=O)OC2CCCCCCC2)C(c2cccc(O)c2)NC(=O)N1 (stereo unspecified)	?	-24%	-3%	-19	?	?
O=C(c1ccco1)N1CCN(C(c2ccccc2Cl)c2nnnn2Cc2ccco2)CC1 (stereo unspecified)	?	?	?	-2	16µM*	?
CC(C)c1ccc(S(=O)(=O)N2CCN(C(=O)CCc3nc4ccccc4c(=O)[nH]3)CC2)cc1	?	.	.	19	?	.
N#CC(C#N)=C1C(=O)N(CCN2CCOCC2)c2ccccc21	?	?	20%	.	29µM*	?
CCC(=O)OCc1cnc(C)c2oc(=O)c(C(=O)Nc3ccccc3C(F)(F)F)cc12	-7%	.	.	.	1%	.
C#C[C@]1(O)CC[C@H]2[C@@H]3CCc4cc(OC5CCCC5)ccc4[C@H]3CC[C@@]21C	8.2µM*	-12%	.	0	13µM*	-10%[10 µM]
Cc1csc(NC(=O)[C@@H](NC(=O)c2ccccc2)C(C)C)n1	8.2µM*	-1%	29%	16	?	11%
CCN(CC)CCNC(=O)c1nn(C)c2c1CS(=O)(=O)c1ccccc1-2	-10%	.	.	.	7%	.
COc1ccc(OC)c2c(/C=C/c3c[nH]c4ccccc34)ccnc12	?	.	.	.	-111%	.
COc1ccc(CCNC(=O)c2nnn(-c3cc(C)cc(C)c3)c2N)cc1OC	?	-3%	?	-3	15µM*	15%
FC(F)(F)c1ccc(CSc2ccccn2)cc1	-26%	0%	3%	-61*	-3%	4%
O=C(COc1ccccc1)Nc1nnc(-c2ccc(Cl)s2)o1	?	20µM*	-1%	23	-5%	13µM*
COc1cc2nc(Cl)nc(N3CCOCC3)c2cc1OC	?	5%	-5%	-3	?	2%
CCCCNC(=O)C1(C)CCCCN1C(=O)c1c(C)noc1C (stereo unspecified)	-3%	.	.	15	-2%	.
CCN(C[C@H]1N[C@@](C)(C(=O)OC)[C@H]2C(=O)N(Cc3ccccc3)C(=O)[C@@H]12)C(=O)c1ccc(C(C)(C)C)cc1	16µM*	.	10µM*	-10	?	.
CC=Cc1cc2c(c(=O)o1)C(=O)C(O)C(C)O2 (stereo unspecified)	2.9µM*	.	.	-101*	3.7µM*	.
CC(=O)[C@H]1CC[C@@H]2[C@H]3CC=C4C[C@@H](O)CC[C@]4(C)[C@H]3CC[C@]12C	.	-1%[17 µM]	.	.	.	-24%[16.9 µM]
COc1ccc(-c2cccc(-c3cc(=O)oc4cc(OC)c(OC)c(OC)c34)c2)cc1	?	-2%	?	72	?	40%
COc1cccc(-c2nc(SCC(=O)Nc3ccc4c(c3)OCCO4)c(-c3ccc(C)cc3)[nH]2)c1	23µM*	.	.	.	?	.
SMILES	TDP1 cell noCPT	VP16 counter	ELG1 DNA repair	IL-1B inflam inh	DT40 TDP1 CPT	RORgamma inh
O=S(=O)(c1ccccc1)N1CCCC1c1cccs1 (stereo unspecified)	12µM*	6%	-15%	42	?	19%
CC(C)(C)c1ccc(C(=O)N2CCC2(C)C(=O)NCc2cccc3ccccc23)cc1 (stereo unspecified)	-96%	.	.	0	18µM*	.
Clc1ccc(-c2nnc(COc3ncnc4ccccc34)o2)cc1	-7%	-13%	?	-13	4%	16%
CN1/C(=C\C(=S)Nc2ccccc2)C(C)(C)c2ccccc21	2.1µM*	?	?	?	10µM*	?
N=C1C(c2nc(-c3ccc(Cl)cc3)cs2)=C(O)CN1CCCN1CCOCC1	26µM*	-4%	1%	?	26µM*	?
COc1ccccc1CCc1nnc(CCC(=O)N(C)Cc2ccncc2C)o1	?	-1%	-1%	-9	-23%	15%
CC(C)=CCN1CCN(Cc2cn(C(C)C)c3ccccc23)CC1CCO (stereo unspecified)	23µM*	-8%	-1%	-4	18µM*	-25%
CCOC(=O)C[C@H]1c2ccccc2S(=O)(=O)N1C1CC1	0%	.	.	26	?	.
Cc1cccc(-n2c(N)cc(=O)nc2SCC(=O)Nc2ccc(F)cc2)c1C	-28%	.	.	.	-30%	.
CC(C)c1nn2c(=O)cc(COC(=O)c3cccs3)nc2s1	4%	.	.	.	2%	.
